Laboratory results reported in the supplement of paper PMC7156485.
Where “and” joins values, the source holds several entries; their conditions need not be identical. Equal entries are not always repeated.
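Also: TDF is a line of transformed human dermal fibroblasts of mesenchymal origin.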

What follows are compounds tested on HCC1569 (assay: H1.0 immunofluorescence intensity relative to DMSO (% of DMSO); higher = stronger H1.0 induction, active = 140 or more). Settings: concentration: 10 µM; 24 h.
Outline: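 Compounds were applied at 10 µM for 24 h at 37 °C, in triplicate, to HCC1569 and TDF cells. The cells were then fixed and stained for H1.0, and nuclei were counterstained with DAPI. Nuclear H1.0 intensity or cell number is reported relative to the plate control as a percent, taking the median of replicates. Smoothing for positional effects was applied to HCC1569 values only.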
`NCC1OC(OC2C(CO)OC(OC3C(O)C(N)CC(N)C3OC3OC(CN)C(O)C(O)C3N)C2O)C(N)C(O)C1O` (stereo not given) [Neomycin] was tested, and the H1.0 immunofluorescence intensity was 91.8 (inactive). For `c1ccc(-c2ccccn2)nc1` [2,2'-Bipyridyl], the H1.0 immunofluorescence intensity was 102 (inactive). For `COc1cccc(-c2cc(=O)c3ccccc3o2)c1N`, the H1.0 immunofluorescence intensity was 106 (inactive) and 104 (inactive). `CC(CN1c2ccccc2Sc2ccccc21)N(C)C.Cl` (stereo not given) [Promethazine hydrochloride] was tested, and the H1.0 immunofluorescence intensity was 106 (inactive). For `Cc1nn(C)c2nc(NNC(=O)Nc3cc(Cl)nc(Cl)c3)cc(C(C)C)c12`, the H1.0 immunofluorescence intensity was 140 (active). `CN1C(=O)CC(C(=O)O)C1c1cccnc1` (stereo not drawn) [Trans-4-Cotininecarboxylic acid] was tested, and the H1.0 immunofluorescence intensity was 85.3 (inactive). With `CC(=O)C1CCC2C3CC=C4CC(OS(=O)(=O)[O-])CCC4(C)C3CCC12C.[Na+]` (stereo not given) [Pregnenolone sulfate sodium] the H1.0 immunofluorescence intensity was 97.8 (inactive). For `O=C1c2c(O)cc(O)cc2O[C@H](c2cc(O)c(O)c(O)c2)[C@H]1O`, the H1.0 immunofluorescence intensity was 93.3 (inactive). With `O=C1NC(c2cccc([N+](=O)[O-])c2)=CCN1c1ccccc1O` the H1.0 immunofluorescence intensity was 94.9 (inactive). `CC(C)C(CO)Nc1nc(Nc2cccc(Cl)c2)c2ncn(C(C)C)c2n1` (stereo not given) [Purvalanol A] was tested, and the H1.0 immunofluorescence intensity was 129 (inactive). For `CC(=O)OCC[N+](C)(C)C` [Acetylcholine], the H1.0 immunofluorescence intensity was 100 (inactive). `CN1CCN2c3ccccc3Cc3ccccc3C2C1.Cl` (stereo not given) [Mianserin hydrochloride] was tested, and the H1.0 immunofluorescence intensity was 98.4 (inactive). In the case of `Cc1c2c(c(O)c3c(O)cccc13)C(=O)OC2C1C(O)C(=O)C(C(N)=O)=C(O)C1N(C)C` (racemic), the H1.0 immunofluorescence intensity is reported as 102 (inactive). For `Cc1ccc(-c2c(-c3nn(C)c4ncnc(N5CC[C@H](N6CCCCC6)C5)c34)cnn2C)cc1`, the H1.0 immunofluorescence intensity was 99.2 (inactive). `Cl.c1ccc(CN2CCC3(CCCc4ccccc43)CC2)cc1` [L-687,384 hydrochloride] was tested, and the H1.0 immunofluorescence intensity was 103 (inactive).
